The record followed here is PubChem BioAssay AID434982 (The Scripps Research Institute Molecular Screening Center, 2010).

Screen size: about 15,000 compounds; about 60 (0.4%) were called active. Cut-off read from the data, not from the text of the source: active = activation above about 2.2%; inactive = the rest. Many of the other results were omitted from the sample, so actives are more common in it than they were.

The test in a line: agonists of NOTCH signaling (AID 434982). The conditions noted are these: NOTCH signaling luciferase reporter cells, luminescence; at 2.5 µM; active compounds read high. For orientation: A reporter such as luciferase makes a cellular process visible.
For `O=C1/C(=C\c2ccc3c(c2)OCO3)N2CCC1CC2`, the activation was 3.83% (active).

Turning to `N#CCN1CCN(c2cccc(Cl)c2)CC1`, the activation was 0.33% (inactive).

Regarding `CN(C)CC1CCCCC1=O` (stereo not given), the activation is 0.24% (inactive).

Turning to `CNC(=O)O/N=C(\N)Cc1csc2ccc(Cl)cc12`, the activation is 0.88% (inactive).

Turning to `Cc1ccc(Oc2c(C)nc(-c3ccccc3)nc2OC(=O)N(C)C)cc1`, the activation is 0.1% (inactive).
